We go through eight compounds from PubChem BioAssay (NCATS).

Inconclusive results are not listed. Active and inactive are the calls of the source. Calls come from the whole dose curve; as a rule, active = well fitted cell-killing curve with a large enough effect; inconclusive = small, poorly fitted or top-dose-only effect, or effect the other way; inactive = no such curve, though single readings can be large or run the other way.
Potency is the fitted concentration of half-maximal effect.

The test is described as follows: Quantitative High-Throughput drug screen in 47 multiple myeloma cell lines against the NCATS MIPE library collection: KMS12BM_JCRB cell viability assay (AID 1918971). Note: nearly all actives have a fitted effect of over 35% in size. The settings on record: KMS12BM myeloma viability, CellTiter-Glo ATP, 48 h; series mostly up to 45.8 µM. In outline: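 We plated 500 myeloma cells per well, pinned in MIPE 4.0 compounds, and incubated for 48 hours at 37C. ATP was then quantified with CellTiter-Glo, with DMSO and media-only wells defining 100% and 0%.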
On to `CC(=O)O[C@H]1C(=O)[C@@]2(C)C([C@H](OC(=O)c3ccccc3)[C@]3(O)C[C@H](OC(=O)[C@H](O)[C@@H](NC(=O)c4ccccc4)c4ccccc4)C(C)=C1C3(C)C)[C@]1(OC(C)=O)CO[C@@H]1C[C@@H]2O` (stereo partly drawn), for which the Potency result was “inactive”.

With `Cc1ccc(C)c(OCCCC(C)(C)C(=O)O)c1`, the Potency entry is “inactive”.

Regarding `COc1cc(Nc2c(C#N)cnc3cc(OCCCN4CCN(C)CC4)c(OC)cc23)c(Cl)cc1Cl`, the Potency was 14.8 µM (active).

In the case of `CCN(CC)C(=S)SSC(=S)N(CC)CC`, the Potency was 0.0093 µM (active).

With `O=c1c(O)c(-c2ccc(O)cc2O)oc2cc(O)cc(O)c12`, the Potency is 2.09 µM (active).

For `CCCOc1ccc2nc(NC(=O)OC)[nH]c2c1`, the Potency is 0.0066 µM (active).

For the compound `CC(C)C[C@H](NC(=O)[C@H](Cc1ccccc1)NC(=O)c1cnccn1)B(O)O`, the Potency was 0.0148 µM (active).

Turning to `Cc1cccc(CN2CCN(C(c3ccccc3)c3ccc(Cl)cc3)CC2)c1` (stereo not drawn), the Potency was 26.4 µM (active).
